AmpC detergent: qHTS Inhibitors of AmpC Beta-Lactamase (assay with detergent); AID 485294, 2010; Potency, µM (titrated, usually from 114 µM), for the others: at the highest dose activity change, negative = inhibition, actives largely listed as inhibitors; P00811; hit rate 0.041% among 370,000; AmpC hydrolysis of nitrocefin, absorbance 480 nm, 0.01% Triton;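 also: 0% = no-compound wells and -100% = no-enzyme wells; nearly all actives have a fitted effect of over 25% in size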
Target sequence (P00811 whole entry, looked up): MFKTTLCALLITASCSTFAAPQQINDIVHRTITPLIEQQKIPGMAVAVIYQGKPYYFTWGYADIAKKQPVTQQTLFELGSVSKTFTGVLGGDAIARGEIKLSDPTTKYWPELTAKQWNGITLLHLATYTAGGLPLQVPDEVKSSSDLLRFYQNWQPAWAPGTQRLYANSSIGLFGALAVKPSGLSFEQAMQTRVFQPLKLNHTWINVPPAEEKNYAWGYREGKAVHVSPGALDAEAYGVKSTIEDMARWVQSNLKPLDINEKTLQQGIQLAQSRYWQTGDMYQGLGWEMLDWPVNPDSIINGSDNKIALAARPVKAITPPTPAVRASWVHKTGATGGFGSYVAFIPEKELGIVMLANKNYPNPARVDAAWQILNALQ
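AmpC (5.3 nM in the dispensed reagent) in 20 mM phosphate pH 7.0 with 0.01% (detergent screen) or 0.0001% Triton X-100 was preincubated with compounds for 15 min at room temperature. Nitrocefin was then added from an 800 uM solution, and hydrolysis was followed at 480 nm.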
AmpC no deterg: qHTS Inhibitors of AmpC Beta-Lactamase (assay without detergent); P00811; AmpC nitrocefin hydrolysis, absorbance 480 nm, 0.0001% Triton; Potency, µM (titrated, usually from 57.1 µM), for the others: at the highest dose activity change, negative = inhibition, actives largely listed as inhibitors; hit rate 0.52% among 330,000; AID 485341, 2010;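 also: plate controls were no compound for no effect and no enzyme for full effect; nearly all actives have a fitted effect of over 20% in size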
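AmpC (5.3 nM in the dispensed reagent) in 20 mM phosphate pH 7.0 with 0.01% (detergent screen) or 0.0001% Triton X-100 was preincubated with compounds for 15 min at room temperature. Nitrocefin was then added from an 800 uM solution, and hydrolysis was followed at 480 nm.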
FBPA Giardia inh: qHTS Assay for Inhibitors of Fructose-1,6-bisphosphate Aldolase from Giardia Lamblia; purified Giardia FBPA; Potency, µM (highest dose often 59.6 µM), for the others: top-dose activity, negative = inhibition, hits mostly inhibitors; hit rate 0.71% among 290,000; also: % is scaled to controls: 0 for no effect and ±100 for the full control effect; nearly all actives have a fitted effect of over 55% in size
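Giardia FBPA (40 nM reagent) was preincubated 10 min at RT with compound (up to 57.5 uM final), then substrate plus GAPDH/TPI/NAD/arsenate coupling system with diaphorase/resazurin was added; resorufin fluorescence (525/598 nm) was read after 20 min.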
NS1 inh: qHTS Assay for Inhibitors of Influenza NS1 Protein Function; Potency, µM (titrated, usually from 46.1 µM), for the others: at the top dose activity, positive = more growth; hit rate 0.4% among 270,000; AID 2326, 2010; calls by dose curve; also: actives are rising curves; nearly all actives have a fitted effect of over 50% in size
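S. cerevisiae expressing influenza A NS1, grown in glucose, washed, then diluted 1:100 into pH 6.0 -URA galactose medium with 23 nl compound. Growth recovery read as OD600; NS1-free strain serves as control.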
SARS PLpro yeast: qHTS of Yeast-based Assay for SARS-CoV PLP | Potency, µM (titrated, usually from 32.9 µM), without a hit: top-dose activity, positive = growth rescue, usual class: activators | hit rate 0.19% among 330,000 | S. cerevisiae expressing SARS-CoV PLpro, growth rescue; calls by dose curve; also: 0% is about no effect; nearly all actives have a fitted effect of over 55% in size
The depositor's hits bear a star; ? = inconclusive; . = not tested or not shown. Most compounds without a hit are left out; they make up all but 1.4% or so of the library. Unless noted, calls follow the shape of the dose curve; as a rule, active = well fitted curve in the direction sought with a large enough effect; inconclusive = small, poorly fitted or top-dose-only effect, or another doubt; inactive = no such curve, though single readings can be large; an effect the other way counts as inactive or inconclusive. Potency is read from the fitted curve at half-maximal effect.

SMILES | AmpC detergent | AmpC no deterg | FBPA Giardia inh | NS1 inh | SARS PLpro yeast
CCN1CCN(Cc2nc3c(c(=O)n(C)c(=O)n3C)n2Cc2cccc3ccccc23)CC1 | -0.8% | 0.159µM* | -3.2% | -20.1% | 3.8%
COc1cc(-c2ccc(N=Nc3ccc4c(S(=O)(=O)O)cc(S(=O)(=O)O)c(N)c4c3O)c(OC)c2)ccc1N=Nc1ccc2c(S(=O)(=O)O)cc(S(=O)(=O)O)c(N)c2c1O | . | . | 14.1µM* | . | .
COc1cc(/C=N/NC(=O)CCOc2ccccc2C)cc(Br)c1O | 0.5% | 22.4µM* | -3.4% | . | 5.0%
C/C(=N\NC(=O)C1CCCN(S(=O)(=O)c2ccccc2)C1)c1ccncc1 (stereo not given) | 4.4% | -17.7% | -2.2% | 3.3% | 2.5%
CC(N)Cc1c[nH]c2ccc(O)cc12 (stereo not given) | . | . | 3.97µM* | -3.8% | .
COc1cccc(NC(=O)c2ccc(-c3ccc([N+](=O)[O-])cc3)o2)c1 | -6.2% | 17.8µM* | -5.5% | 0.6% | -1.5%
Cn1c2ccccc2c2cc(/C=N/NC(=O)c3cc(O)cc(O)c3)ccc21 | 0.6% | 15.8µM* | -10.7% | -41.6% | ?
CCOc1ccc(NC(=O)C(c2ccccn2)N(C(=O)CCl)c2ccc(OCC)cc2)cc1 (stereo not given) | -2.1% | 24.4% | ? | 22.6% | 13.9%
CC(=O)Oc1cc2oc(=O)cc(C)c2cc1Cl | 0.7% | -1.5% | -4.3% | -34.1% | -0.5%
CC(=O)Nc1nnc(-c2ccc(Cl)s2)o1 | 5.4% | 1.58µM* | -5.9% | 1.6% | 2.6%
Cc1ccc(N2C(=O)CC(Nc3ccc(Cl)c(S(=O)(=O)N(C)C)c3)C2=O)c(C)c1 (stereo not given) | -0.8% | 28.2µM* | -2.2% | -8.0% | -5.7%
Cc1cc(C)c(C(=O)COC(=O)c2ccc(NC(=O)CC#N)cc2)cc1C | 10.6% | 6.31µM* | -5.4% | 12.0% | 0.1%
Cc1ccc(NC(=O)CN2C(=O)S/C(=C\c3cc(C)n(C)c3C)C2=O)cc1 | -9.9% | -27.9% | -0.4% | 4.6% | 3.3%
CC(/C=C/c1ccccc1)=N\NC(=S)NC(C)C | 1.9% | -5.4% | -0.1% | 15.5% | -1.8%
CN(Cc1ccccc1)C(=S)NC(=O)c1ccccc1 | -6.2% | -21.0% | -21.5% | -6.6% | 6.9%
Cc1ccc(S(=O)(=O)N(C)C)cc1NC(=O)Nc1ccccc1 | 1.2% | -55.2% | -4.6% | 0.0% | 1.3%
CCNC(=O)Oc1ccc[nH]c1=O | -2.5% | -2.3% | 3.97µM* | -37.3% | 11.2%
O=C(CNC(=S)NC(=O)c1cccc([N+](=O)[O-])c1)c1ccccc1 | -8.0% | 12.6µM* | 0.3% | 11.8% | 11.5%
CCSCc1nnc(SCC(=O)Nc2nc3ccccc3s2)n1C | ? | -12.3% | 3.0% | -4.8% | 2.3%
CCc1cccc(NC(=O)Nc2cccs2)c1 | -2.7% | 15.8µM* | -16.7% | -42.6% | -3.7%
CCC(Sc1nc(=O)cc(N)n1CCc1ccccc1)C(=O)Nc1cc(C)on1 (stereo not given) | ? | 2.82µM* | -2.9% | ? | 5.5%
COC(=O)Cc1ccc(NC(=S)Nc2ccccn2)cc1 | -3.2% | -49.9% | -15.5% | -3.1% | 0.4%
Cc1ccc(-n2cccc2/C=C2/NC(=O)N(CC(=O)Nc3cccc(C)c3)C2=O)cc1 | ? | 31.6µM* | 2.1% | ? | 23.2%
CCN(CC)c1ccc2c(c1)CCCN2 | -0.7% | -16.1% | ? | 4.0% | 12.6µM*
CC1(C)Cc2c(c(-c3ccco3)[nH]c(=O)c2C#N)CS1 | -14.1% | -15.1% | 17.7µM* | 13.4% | 6.3%
SMILES | AmpC detergent | AmpC no deterg | FBPA Giardia inh | NS1 inh | SARS PLpro yeast
O=C(Cn1nc(-c2ccccc2)c2ccccc2c1=O)Nc1ccc(O)cc1 | -5.4% | -15.8% | 3.7% | 7.1% | 0.0%
Cc1nn(-c2ccc(S(=O)(=O)O)cc2)c(O)c1N=Nc1ccc(-c2ccc(N=Nc3ccc4c(S(=O)(=O)O)cc(S(=O)(=O)O)c(N)c4c3O)c(O)c2)cc1O.[Cu].[Cu] | . | . | . | -2.8% | .
Cc1ccc(-c2nnc3c(C(F)(F)F)nc4ccccc4n23)cc1 | ? | 0.141µM* | 3.5% | -2.3% | 0.8%
NS(=O)(=O)c1cccc(NC(=O)CC2(CC(=O)O)CCCC2)c1 | -9.8% | -4.9% | 4.0% | 14.4% | 0.0%
CC1=CCC2C(=O)N(c3ccc4ccccc4n3)C(=O)C2C1 (stereo not given) | -0.3% | 0.141µM* | -0.7% | 0.3% | 0.4%
Clc1ccc(-c2nnc3n2CCCS3)cc1 | -0.2% | -28.5% | 8.7% | 2.1% | 4.1%
O=C1c2ccccc2CN1Cc1ccccc1 | 0.7% | -7.9% | -1.6% | -3.9% | 2.6%

Screens: PubChem, National Center for Advancing Translational Sciences (NCATS)
